High-throughput results: PubChem BioAssay, several laboratories
proKLK7 act: proKLK7 zymogen activators, primary screen, biochemical, fluorescence intensity; Kallikrein-7 (Homo sapiens), P49862; 370,000 tested, 0.9% active; purified proKLK7, EDANS-DABCYL substrate fluorescence; 100% is mature enzyme control, 0% vehicle; activation, % at 7 µM;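 active means activation above the mean of all tested compounds plus 3 SD, computed per campaign excluding outliers beyond control limits, cut at about 13% in these data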
PfG6PD inh: PfG6PD enzyme inhibitors, primary screen, biochemical, fluorescence intensity, uHTS; 350,000 tested, 0.78% active; PfGluPho enzyme, NADPH resazurin-diaphorase fluorescence; inhibition, % at 20 µM;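 active means inhibition reaching at least a set limit at 20 µM in the primary screen, cut at about 59% in these data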;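 further: 0% = DMSO wells with substrate and 100% = DMSO wells lacking glucose-6-phosphate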
Neddylation inh: inhibitors of cullin neddylation, primary screen, biochemical, TR-FRET, uHTS, NAE and Ubc12; NEDD8-conjugating enzyme Ubc12 (Homo sapiens) + NEDD8-activating enzyme E1 regulatory …; calls only at 25 µM; 360,000 tested, 0.58% active; AID 651699, 2012; in the data active means inhibition above about 36%
FAS TE block: FAS thioesterase domain inhibitors, primary screen, biochemical, fluorescence intensity, uHTS | Fatty acid synthase (Homo sapiens), P49327 | recombinant FAS-TE, OMFH fluorogenic substrate, fluorescence endpoint | inhibition, % at 15 µM | 360,000 tested, 0.67% active | AID 602261, 2012;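 active means compounds whose normalised, plate-corrected inhibition of enzyme fluorescence in the single-dose primary screen is 50% or more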;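 further: 0% = DMSO with enzyme and 100% = substrate without enzyme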
KLK7 act conf: proKLK7 zymogen activators, confirmation, biochemical, fluorescence intensity, triplicate | 3,200 tested, 68% active | AID 686949, 2013 | activation, % at 7 µM | shares compounds with proKLK7 act | purified proKLK7, EDANS-DABCYL substrate fluorescence; scaled: vehicle 0, mature enzyme 100;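 active means activation, as change over the incubation, above the mean of all tested compounds plus 3 SD, cut at about 13% in these data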
EDANS-DABCYL int: EDANS-DABCYL substrate optical interference, artefact control for kallikrein-7 zymogen activator project, biochemical, fluorescence intensity, high throughput; 3,200 tested, 80% active; shares compounds with proKLK7 act; activation, % at 7 µM; no enzyme, 4 h; solvent 0%, active enzyme control 100%; AID 686952, 2013;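 active means activation above the all-compound mean plus 3 SD, ignoring values outside control-based bounds, cut at about 4.8% in these data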;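 further: value is the 4 h activation minus the activation read at time zero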
K7 EDANS ctr: optically interferes with EDANS-DABCYL fluorescence, kallikrein-7 activator counter-screen | shares compounds with proKLK7 act | EDANS-DABCYL peptide fluorescence interference, no enzyme | 250 tested, 20% active | EC50, µM;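 active means compounds that raise the fluorescence signal in this interference counterscreen, with EC50 at or below 10 µM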;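 further: intact quenched peptide substrate alone read at 355 nm excitation and 520 nm emission; signal is fluorescence gain from T0 to T4 after four hours at room temperature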
Numbers without * were called inactive; i = inactive; x = not tested or not shown. Only some compounds are listed: those with a hit (about 2.7% of all), similar ones and a draw of the others.

SMILES	proKLK7 act	PfG6PD inh	Neddylation inh	FAS TE block	KLK7 act conf	EDANS-DABCYL int	others
CCOC(=O)[C@]12CCCCC/C=C\1N(Cc1ccc(OC)cc1)C(=O)[C@H]2CC(=O)N1CCCCC1	0	x	x	x	x	x
CCN(CC)c1nc2ccccc2nc1C(C#N)C(=O)NCCCOC (stereo unspecified)	14*	-14	x	0	33*	37*
Nc1nc2nc(-c3ccc(F)cc3)cc(C(F)(F)F)n2n1	24*	2	x	-3	17*	16*
CCOC(=O)c1nn(-c2ccccc2)c(C(=O)OCC)c1N	18*	1	x	-6	9	11*
O=c1[nH]cnc2cc(-c3ccccc3)sc12	0	-6	i	-8	x	x
COc1ccc2nc(-c3ccc(Cl)cc3)cc(C(=O)O)c2c1	25*	52	x	-10	27*	44*
O=C1c2cnc3ncnn3c2CC2c3ccccc3CCN12 (stereo unspecified)	101*	-9	x	-2	195*	179*
COc1ccc(C2C3=C(CCCC3=O)Nc3nc(C(F)(F)F)nn32)cc1OC (stereo unspecified)	15*	5	i	-3	43*	58*
O=C(NCCc1cn2cccnc2n1)C1CCC(=O)N(Cc2ccccc2F)C1 (stereo unspecified)	35*	8	x	-8	27*	24*
N#C/C(=C\c1c(N2CCCCCC2)nc2ccccn2c1=O)C(=O)NCc1ccco1	1	9	i	14	x	x
N#Cc1c(-c2ccc(F)cc2)c2c([nH]c1=O)-c1ccccc1OC2	12	-26	x	-1	x	x
CCOc1ccc(-c2c(=O)n(OCC)c3ccccc3[n+]2[O-])cc1	0	-10	i	6	x	x
COC(=O)[C@]12C[C@H](CC(=O)NCc3ccc(OC)c(OC)c3)C(=O)N(Cc3ccco3)C1=C[C@H](C(C)C)O[C@@H]2C1CC1	-1	x	x	x	x	x
COC(=O)Cn1c(=NC(=O)c2cc(-c3cccs3)nc3ccccc23)sc2cc(S(N)(=O)=O)ccc21	-83	11	i	20	x	x
CCCOc1ccc(N/C=C/C(=O)c2ccc(OC)c(OC)c2)cc1	-18	17	i	0	x	x
Nc1ccccc1-c1nc2ccccc2c(=O)o1	15*	-15	x	11	6	4
O=C(Nc1ncc2c(n1)-c1ccccc1OC2)c1ccc(F)cc1	32*	12	x	5	15*	12*	K7 EDANS ctr=i
C[C@@H]1CCCCO[C@@H](CN(C)C(=O)Nc2ccc3c(c2)OCO3)[C@@H](C)CN([C@H](C)CO)C(=O)c2cc(NC(=O)Nc3ccc(C(F)(F)F)cc3)ccc2O1	0	x	x	x	x	x
Cc1c(C)c2c(OCC(=O)N[C@@H](C)C(=O)O)cc3c(c2oc1=O)CCC(C)(C)O3	31*	11	x	-2	72*	69*
O=[N+]([O-])c1cccc(OC[C@@H](O)CN2CCC(C(O)(c3ccccc3)c3ccccc3)CC2)c1	0	x	x	x	x	x
Cc1ccc(C(=O)Nc2ccccc2N2CCCCC2)cc1[N+](=O)[O-]	0	7	i	46	x	x
O=C(NNC(=O)c1cc(-c2ccco2)nc2ccccc12)c1ccccc1	141*	7	x	0	51*	70*
CCOC(=O)c1[nH]c2cc(OC)c(OC)cc2c1NC(=O)CCN1CCSCC1	16*	10	x	-8	12	8.7*
O=C(CSc1nc2ncccc2[nH]1)N1CCOCC1	0	x	x	x	x	x
COC(=O)C1CCN(C(=O)COC(=O)c2cc(-c3ccccc3)nc3ccc(OC)cc23)CC1	x	20	x	28	x	x
SMILES	proKLK7 act	PfG6PD inh	Neddylation inh	FAS TE block	KLK7 act conf	EDANS-DABCYL int	others
CN(C)CCCn1c(N)c(C#N)c2nc3ccccc3nc21	121*	-5	x	-42	63*	72*
O=C(OCc1cn(Cc2ccccc2)nn1)N1CCCC1	0	x	x	x	x	x
Cc1ccc(C2=CC(c3ccc(C)cc3)n3ncnc3N2)cc1 (stereo unspecified)	32*	0	x	3	9	-6
CC[C@@H](C)[C@H](NC(=O)CNC(=O)Cc1c(C)c2c(cc(C)c3c(C)coc32)oc1=O)C(=O)O	24*	-3	x	-2	-39	-44
COc1cccc(/C=C2\CC3(OC(=O)c4ccco4)CCCN2C3)c1 (stereo unspecified)	-1	x	x	x	x	x
CCOc1ccc(-n2c(COc3ccc(C)cc3)nnc2SCC(=O)Nc2ccc(F)c(F)c2)cc1	0	x	x	x	x	x
Cc1ccccc1SCC(=O)NCC1(N2CCCCC2)CCCCC1	0	-17	i	-4	x	x
CNc1cncc(-c2cccc(OC)c2F)n1	37*	x	x	-8	35*	53*
CCCCn1c(N)c(-c2nc3ccccc3s2)c2c([N+](=O)[O-])nn(C)c(=O)c21	0	5	i	34	x	x
COc1cc2c(cc1OC)CN(C(=O)c1ccccc1C(=O)O)CC2	16*	-12	i	-8	7	5.2*
Cc1cc(Br)c2nc(-c3cccc(Br)c3)c(Cc3cccc(Cl)c3)n2c1	0	x	x	x	x	x
O=C(COC(=O)c1ccc(Sc2ncn[nH]2)c([N+](=O)[O-])c1)Nc1ccc(Cl)c(Cl)c1	0	x	x	x	x	x
CN(C)CCCNc1oc(-c2ccc(Cl)cc2)nc1C#N	34*	-15	x	-5	24*	21*
CCc1ccccc1-c1cc(C(=O)OC)c2n(c1=O)CCC2	0	x	x	x	x	x
O=c1c2ccccc2oc2cc(NCCCn3ccnc3)ccc12	63*	-2	i	-13	66*	60*
COc1cc2c(cc1OC)CN(CCC(C)c1ccc(Cl)cc1)CC2 (stereo unspecified)	21*	10	i	2	148*	145*
CCCc1cc(NCCOCCO)n2c(nc3ccccc32)c1C#N	45*	-9	x	-8	42*	27*	K7 EDANS ctr=>70
Cc1[nH]c2ccccc2c1CC(=O)Nc1ccc(Nc2cccnc2)c(Br)c1	1	x	x	x	x	x
S=C1SCN(Cc2ccco2)CN1Cc1ccco1	0	10	i	3	x	x
N#Cc1c(-c2cccnc2)c2c([nH]c1=O)-c1ccccc1OC2	72*	-23	x	-6	66*	71*
Cc1ccc(Cn2c(=N)c(C(=O)NC3CCCC3)cc3c(=O)n4ccccc4nc32)cc1	x	44	x	16	x	x
CCOc1ccccc1NC(=O)CSc1nc2nc(-c3cccs3)cc(C(F)(F)F)c2c(=O)[nH]1	7	-27	i	14	x	x
O=C(NCC1CCCO1)c1coc2nc3ccccc3nc12 (stereo unspecified)	80*	11	i	-8	308*	293*
